This passage reports outcome results from PubChem BioAssay AID1981 (Southern Research Specialized Biocontainment Screening …, 2009).

The campaign covered roughly 2,200 compounds. About 480 (22%) were called active. How the calls were made is not given here. A selection follows. Results with a measured potency or affinity are listed apart.

A short description of the assay: S. Typhimurium GFP fluorescence modified counterscreen for PhoP regulon inhibitor project dose response (AID 1981). The conditions noted are these: 4 h; series mostly up to 150 µM. A general note: The purpose of a counterscreen is to sort out artefacts and off-target activity.
Consider `O=C(Nc1cccc(Cl)c1)C1C2CCC3C(CCC21)C3(Cl)Cl` (centres undefined), for which the result was inactive. As to `O=C1CC(c2ccccc2)n2ncnc2N1` (centres undefined), the outcome was inactive. Then `Cc1onc(-c2ccccc2)c1C(=O)NC(=S)NNC(=O)c1ccc(O)cc1O`, with “inactive”; and `O=C(NC(NC(=S)Nc1ccc(Cl)cc1)C(Cl)(Cl)Cl)c1ccco1` (centres undefined), with “inactive”. Consider `FC(F)Oc1ccc(NC(=S)NCc2nc3ccccc3[nH]2)cc1`, for which the call was inactive. For `CCn1c(N)[n+](CC(=O)Nc2ccc(SC(F)F)cc2)c2ccccc21`, the outcome was inactive. Then `Cc1ccc2[nH]c3c(NCc4ccccc4)ncnc3c2c1`, with “inactive”. As for `COC(=O)N1CCN(c2ccc(Cl)c(Cl)c2)CC1`, the entry is “inactive”; as for `Brc1ccc2nc3c(n2c1)CCCC3`, “inactive”; as for `CC(=O)Nc1ccc(C(=O)Nc2nc(-c3cc(C)n(Cc4ccccc4)c3C)cs2)cc1`, “inactive”. As for `Cc1ccccc1Nc1nc(-c2sc(NC(=O)c3cccc(Cl)c3)nc2C)cs1`, the molecule was classed as inactive. As for `CC(C)Cc1oc(C(=O)O)cc1CN`, the entry is “inactive”; as for `Nc1nc(C2CCCCC2)cs1`, “inactive”.

Take `CCN(CC(=O)Nc1ccc(N2CCOCC2)cc1)Cc1nc2ccccc2c(=O)[nH]1`: the call was inactive. As to `COc1ccc(OC)c(/C=N/NC(=O)Cc2nc3ccccc3[nH]2)c1`, the call was inactive. Then `COc1ccc(OC)c(/C=N/NC(=O)c2cc3c(OC)c(OC)ccc3[nH]2)c1`, with “inactive”; and `C#CCOc1c(Cl)cc(/C=N/O)cc1OC`, with “inactive”. As for `Cc1nn(-c2ncc(C(F)(F)F)cc2Cl)c(=O)n1-c1cccc(Cl)c1`, the entry is “inactive”; as for `Cc1ccc(C)n1-c1cccc(N)c1`, “inactive”.

For `O=S1(=O)CC(O)C(Nc2ccccc2Cl)C1` (centres undefined), the molecule was classed as inactive. With `COc1ccccc1NC(=O)Cn1nnc(-c2ccccc2NC(=O)c2cccs2)n1`, the call was inactive.

As for `Fc1cc(Br)ccc1NC(=S)Nc1ccccc1`, the outcome was inactive. As for `CCN(CC)S(=O)(=O)c1cccc(NC(=O)Nc2cccc(C(F)(F)F)c2)c1`, the molecule was called inactive. For the molecule `COC(=O)Cc1ccc(NC(=S)N2CCN(c3ccc(F)cc3)CC2)cc1`, the outcome was inactive.

On to `O=S(=O)(Nc1ccc2ccccc2c1)c1ccccc1`, for which the outcome was inactive.

As to `Cc1scc(C(=O)O)c1-c1c(C(=O)O)csc1C`, the result was inactive. `O=C(c1ccccc1)c1nc2ccccc2n(CCCn2c(=O)c(C(=O)c3ccccc3)nc3ccccc32)c1=O`: the call was inactive. Then `CCCn1c(NCc2c[nH]c3ccccc23)nc2ccccc21`, with “inactive”; and `CCC(C)N1C(=O)/C(=C/c2ccc3c(c2)CCN3CCCCl)C(=O)NC1=S` (centres undefined), with “inactive”.

For the molecule `COc1ccc(-n2c(=O)c3ccccc3n(CC(=O)Nc3cc(C)on3)c2=O)cc1OC`, the molecule was classed as inactive. Turning to `CCn1c2ccccc2c2cc(NC(=O)COc3ccccc3)ccc21`, the molecule was called inactive. On to `CCCSc1nc(N2CCCC2)c2c(c1C#N)CC(C)(C)OC2`, for which the molecule was classed as inactive. Regarding `c1nc(N2CCC3(CC2)OCCO3)c2c3c(sc2n1)CCCC3`, the molecule was classed as inactive.

As for `C=CCc1ccccc1OCC(O)CN1CCN(CCN2C(=O)c3cccc4cccc(c34)C2=O)CC1` (centres undefined), the outcome was inactive.

`COc1ccc([N+](=O)[O-])cc1N(CC(O)Cn1nnc2ccccc21)S(=O)(=O)c1ccc(C)cc1` (centres undefined): the call was inactive. Consider `Cc1ccc(/C(O)=C2\C(=O)C(=O)N(CC(C)O)C2c2cccc(F)c2)cc1` (centres undefined), for which the outcome was inactive. Turning to `COc1ccc(C2CC(c3ccccc3)=NN2C(=O)COC(=O)c2cccnc2)cc1` (centres undefined), the call was inactive. Take `CCOC(=O)/C=C1\SCC(=O)N1CC(=O)NC1CCCCC1`: the result was inactive.

For the molecule `COC(=O)c1ccc2c(=O)n(CCN3CCOCC3)c(SCC(=O)C(C)(C)C)nc2c1`, the call was inactive. With `Cc1nn(-c2ccccc2)c(N2CCCC2)c1/C=N/Nc1ccc(S(N)(=O)=O)cc1[N+](=O)[O-]`, the molecule was called inactive.

Turning to `c1ccc2c(c1)ncn2CCCCOc1ccc2c(c1)CCC2`, the outcome was inactive.

Take `Cc1ncoc1C(=O)Nc1cccc(Cl)c1`: the molecule was classed as inactive. For the molecule `CSc1cccc(NC(=O)c2ccco2)c1`, the result was inactive. For `CC1N(C)c2cc(NC(=O)c3ccco3)ccc2C1(C)C` (centres undefined), the molecule was classed as inactive. `O=C(Nc1ccc2c(c1)oc1ccccc12)N1CCOCC1`: the call was inactive.

As for `O=C(NCC(=O)N(c1cccnc1)C(C(=O)NCc1ccco1)c1ccccc1)c1ccco1` (centres undefined), the outcome was inactive. Turning to `CC(=O)c1c(C)n([O-])c2cc(F)c(F)cc2[n+]1=O`, the result was inactive.

`Cc1c(C(=O)Nc2cccc(Cl)c2)c2ccccn2c1CCc1ccncc1`: the result was inactive. As for `CCOc1ccc(-c2nnc(SCc3nnc(-c4ccccc4)o3)n2-c2ccccc2F)cc1`, the entry is “inactive”. Then `CCC(CC)NC(=O)COC(=O)c1ccc(OCC(=O)Nc2ccccc2OC)c(OC)c1`, with “inactive”; and `Cc1nn(-c2ccccc2)c(C)c1C(=O)OC/C(O)=C(\C#N)c1nc2ccccc2[nH]1`, with “inactive”. Take `COC(=O)c1sc2nc(CSc3nc4ccc(C)cc4[nH]3)[nH]c(=O)c2c1C`: the call was inactive. Then `CCOCC(=O)Nc1ccc(F)c(F)c1`, with “inactive”; and `Nc1nc(N)nc(-c2ccccc2)n1`, with “inactive”; and `O=C(Nc1cccc(Cl)c1)Nc1ccc2c(c1)OCO2`, with “inactive”. In the case of `N/C(=N/OC(=O)c1ccccc1Cl)c1ncc([N+](=O)[O-])s1`, the outcome was inactive. As for `O=C(NCCCc1ccccc1)Nc1cccc(Cl)c1`, the entry is “inactive”; as for `CC(C)(C)c1ccc(NC(=O)COC(=O)c2ccc([N+](=O)[O-])s2)cc1`, “inactive”; as for `CCOC(=O)Nc1ccc(C)cc1C`, “inactive”. With `CCOC(=O)c1sc(-c2ccc(C(F)(F)F)cc2)nc1O`, the outcome was inactive.

Take `O=C(NNc1c2ccccc2nc2ccccc12)c1ccccc1O`: the call was inactive. Take `CC(C)c1ccc(NC(=O)N(CCc2nc3ccccc3[nH]2)C2CCCC2)cc1`: the call was inactive. As to `Cc1ccc(CNC(=O)Nc2cccs2)cc1`, the molecule was classed as inactive.

Turning to `CCCc1cc(C(=O)NNC(=S)NC(C)c2ccccc2)cs1` (centres undefined), the result was inactive. For `Cc1noc(C)c1CSc1nc2ccccc2nc1NS(=O)(=O)c1ccc(Cl)cc1`, the molecule was called inactive. Consider `COc1ccc(C(=O)NC(=S)NCc2ccc(-c3nc4ccccc4o3)cc2)cc1OC`, for which the outcome was inactive. With `O=C(O)CC(NC(=S)NCc1ccccc1)C(=O)O` (centres undefined), the molecule was classed as inactive. `Cc1cc(Nc2ccc(Cl)cc2)nc(N)n1`: the result was inactive. Take `O=S(=O)(c1ccc(NC(=S)Nc2ccc3c(c2)OCO3)cc1)N1CCOCC1`: the molecule was called inactive.

In the case of `CC(C(=O)NC1CCS(=O)(=O)C1)N1C(=O)/C(=C/c2ccc(Cl)cc2)SC1=S` (centres undefined), the molecule was classed as inactive. Regarding `O=S1(=O)C=CC(Nc2cccc(Cl)c2)C1` (centres undefined), the outcome was inactive. As to `CC1=C(C(=O)OCC2CCCO2)C(c2cccc(C(F)(F)F)c2)C2=C(CC(c3ccco3)CC2=O)N1` (centres undefined), the call was inactive. Regarding `CN(CCNS(=O)(=O)c1ccc2c(c1)oc(=O)n2C)Cc1ccccc1`, the molecule was classed as inactive. With `COc1ccc(-c2cnn3c(N)c(S(=O)(=O)C(C)(C)C)cnc23)cc1`, the call was inactive.

As to `C/C(=C\C(=O)c1cccnc1)Nc1ccc(O)cc1`, the molecule was classed as inactive. Then `O=C(N/N=C/C1CC=CCC1)c1ccc(Cl)cc1O` (centres undefined), with “inactive”.

Turning to `O=C(N/N=C/c1ccc(Cl)cc1Cl)c1cccc(F)c1`, the molecule was called inactive.

`N/C(=N\OC(=O)COc1ccc(Cl)cc1)c1cccnc1`: the outcome was inactive.

On to `O=C(N/N=C/C1C(c2ccccc2)C1(Cl)Cl)c1cccc(Cl)c1` (centres undefined), for which the call was inactive. With `CC(=O)Nc1ccc(OC(=O)c2cccnc2)cc1`, the call was inactive.

Take `N/C(=N\OC(=O)Cc1ccc(Cl)cc1)c1cccnc1`: the result was inactive. `N#CC(CC(=O)c1ccc(F)cc1)c1ccc2c(c1)OCO2` (centres undefined): the molecule was classed as inactive. As for `C/C(=N\NC(=S)Nc1ccc(F)cc1)c1ccc2c(c1)OCCO2`, the entry is “inactive”.

Take `C(=N\c1nc2ccccc2n1CCN1CCCCC1)/c1cccs1`: the molecule was classed as inactive. Consider `Cc1cccc(C(=O)Nc2nnc(Cc3c[nH]c4ccccc34)s2)c1`, for which the molecule was called inactive. With `CC1CN(C(=O)CCc2ccccc2)C(C)CN1C(=O)CCc1ccccc1` (centres undefined), the call was inactive. `Cc1cccc(OCCSCc2nc3ccccc3[nH]2)c1`: the molecule was called inactive.

For the molecule `Cc1ccc(Cn2cnc3ccccc32)cc1`, the outcome was inactive. `Cc1ccc(-c2nnc(SCC(=O)N3CCCc4ccccc43)n2N)cc1`: the molecule was classed as inactive.

For the molecule `Clc1ccc(-c2cnc3n2CCC3)cc1`, the molecule was classed as inactive. `O=[N+]([O-])c1ccc(N2CCN(CCOc3nonc3-c3ccccc3)CC2)c(Cl)c1`: the result was inactive. As to `Cc1occc1C(=O)n1cnc2ccccc21`, the molecule was classed as inactive. In the case of `Nc1c(-c2ccccc2Cl)cnn1-c1cccc([N+](=O)[O-])c1`, the molecule was called inactive.

Turning to `C=C(C)C1Cc2cc3ccc(=O)oc3cc2O1` (centres undefined), the molecule was classed as inactive. Then `CCOC(=O)C1=C(C)N(CCO)C(=O)NC1c1cccc(O)c1` (centres undefined), with “inactive”; and `O=c1c2ccccc2nnn1Cc1ccccn1`, with “inactive”; and `Cc1cc(C)c(C#N)c(SCC(O)CS(=O)(=O)Cc2ccccc2)n1` (centres undefined), with “inactive”. As for `Nc1nnc(CC(=O)N/N=C\c2cc([N+](=O)[O-])ccc2O)s1`, the outcome was inactive. `Cc1ccc(N=Nc2ccc(O)c(/C=N\NC(=O)c3ccc(N)cc3)c2)cc1C`: the call was inactive. In the case of `Cc1cc(/C=N/NC(=O)c2cccc([N+](=O)[O-])c2)c(C)n1-c1ccc(Cl)cc1Cl`, the result was inactive.

For `Cc1cc(C(=O)N/N=C/c2cc(Br)cc(Br)c2OC(=O)c2ccccc2)n[nH]1`, the outcome was inactive. Consider `C/C(=N\NC(=O)C1CC1c1ccccc1)c1cccc([N+](=O)[O-])c1` (centres undefined), for which the molecule was classed as inactive. As for `Cc1ccc2cccc(Oc3ncnc4scc(-c5ccccc5)c34)c2n1`, the call was inactive. On to `CN(C)c1ccnc(-n2cccc2/C=N/OCc2ccccc2)c1C#N`, for which the call was inactive. For `COc1ccc(OC)c(NC(=O)c2cc3c(Cl)nc4ccccc4c3s2)c1`, the result was inactive. Turning to `Cc1ccc(C)c(C(=O)NCc2ccncc2)c1`, the molecule was classed as inactive.

Take `COc1ccc(CN=C2Nc3ccccc3CS2)cc1`: the call was inactive. Take `O=c1c2cc(Br)ccc2nc(-c2ccccc2)n1O`: the molecule was classed as inactive. As to `CN1CCCC(OC(=O)c2ccc(Cl)cc2)C1` (centres undefined), the result was inactive. As for `NC(=S)c1cc2ccc(O)cc2oc1=O`, the molecule was classed as inactive. Then `OCCCNc1nc(-c2ccc(Cl)cc2)nnc1-c1ccc(Br)cc1`, with “inactive”; and `CCn1c(CNC(=O)COc2ccc(C(C)C)cc2)nnc1SCC(=O)Nc1ccccc1`, with “inactive”; and `FC(F)(F)c1cc(C(F)(F)F)c2ccc(Oc3ccccc3)nc2n1`, with “inactive”. For `Cc1cc(C)c2c(c1)NC(=O)C2(O)CC(=O)c1cccs1` (centres undefined), the call was inactive.
